In PubChem BioAssay AID1851 (National Center for Advancing Translational Sciences (NCATS), 2009):
The whole screen tested about 16,000 compounds, of which about 5,800 (36%) were called active. Inconclusive results (about 23%) are left out. Some of the results follow. Values without a mark were called inactive. Calls come from the whole dose curve; as a rule, active = well fitted curve in the direction sought with a large enough effect; inconclusive = small, poorly fitted or top-dose-only effect, or effect the other way; inactive = no such curve, though single readings can be large or run the other way.

The compounds below were run against Cytochrome P450 2C19 (Homo sapiens) (UniProt P33261) (assay: Cytochrome panel assay with activity outcomes). Conditions: recombinant CYP, pro-luciferin dealkylation, luminescence, p450-cyp2c19; series mostly up to 57.1 µM.
% is set by controls: 0 for no effect and ±100 for the full control effect.

Chain of Cytochrome P450 2C19 (Homo sapiens) (P33261 whole entry, looked up): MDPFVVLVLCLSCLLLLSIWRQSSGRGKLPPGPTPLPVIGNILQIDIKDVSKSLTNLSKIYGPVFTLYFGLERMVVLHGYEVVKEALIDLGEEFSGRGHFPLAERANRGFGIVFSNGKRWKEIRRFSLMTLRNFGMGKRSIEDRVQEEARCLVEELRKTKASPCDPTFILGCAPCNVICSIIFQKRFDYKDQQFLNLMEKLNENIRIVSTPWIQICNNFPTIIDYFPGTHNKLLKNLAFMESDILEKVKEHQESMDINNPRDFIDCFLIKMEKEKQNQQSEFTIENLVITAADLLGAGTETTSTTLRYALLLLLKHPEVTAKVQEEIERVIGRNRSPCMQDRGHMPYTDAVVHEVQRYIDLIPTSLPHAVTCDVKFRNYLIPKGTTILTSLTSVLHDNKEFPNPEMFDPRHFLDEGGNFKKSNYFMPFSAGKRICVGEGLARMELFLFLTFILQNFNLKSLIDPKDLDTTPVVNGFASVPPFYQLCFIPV

| Compound | AC50 | activity, negative = inhibition |
| --- | --- | --- |
| COCCn1c(=O)c(-c2cccc(C#N)c2)nc2cnc(N(C)C)nc21 | inactive | – |
| CC(C)=NNc1ncnc2nc[nH]c12 | – | 43.1% [at 11.4 µM] |
| CCOC(=O)c1nn(-c2ccccc2)c(-c2ccccc2)c1C(=O)c1ccccc1 | 10 µM (active) | – |
| CCOC(=O)c1c(-c2ccc(OC)cc2)csc1NC(=O)CCN1C(=O)c2ccccc2C1=O | 5.62 µM (active) | – |
| O=C1C(SCCO)=C(SCCO)C(=O)c2ccccc21 | 0.0794 µM (active) | – |
| CCN(CC)c1ccc2c(c1)OC(N)=C(C#N)C2c1cccnc1 (configuration not stated) | 0.891 µM (active) | – |
| CC1CCN(CCOc2cc(Cl)ccc2Cl)CC1 | 7.08 µM (active) | – |
| Cc1cnc(CNc2ccnc(-c3ccccc3C)n2)cn1 | inactive | – |
| O=C(O)c1ccc(SSc2ccc(C(=O)O)cn2)nc1 | 2.51 µM (active) | – |
| COc1ccc2c(c1)C(=O)N(CCc1ccc(S(=O)(=O)NC(=O)NC3CCCCC3)cc1)C(=O)C2(C)C | – | -28.2% [at 25.6 µM] |
| COc1ccc2cc3cc(C(=O)NCc4ccccn4)oc3nc2c1 | inactive | – |
| O=C(NCc1n[nH]c(=S)n1-c1cccc(Cl)c1)c1ccc(S(=O)(=O)N2CCCC2)cc1 | inactive | – |
| COc1cccc(Nc2ncc3nc(-c4ccc(F)cc4)c(=O)n(C)c3n2)c1 | inactive | – |
| O=C(O)/C=C\C(=O)Nc1ccccn1 | – | 14.6% [at 11.4 µM] |
| COc1ccc(/C=N/n2cnc3c([nH]c4ccc(Br)cc43)c2=O)cc1CN1CCOCC1 | 3.55 µM (active) | – |
| CCOC(=O)C1C(=O)C=C(c2ccc(C)cc2)CC1c1ccco1 (configuration not stated) | 3.98 µM (active) | – |
| CC1CCC(C(=O)O)([C@H](Br)C(=O)O)CC1 (some centres not stated) | – | -0.894% [at 11.4 µM] |
| Cc1n[nH]c(=O)[nH]c1=O | inactive | – |
| Cc1ccc(-n2nc(C)c3c2OC(N)=C(C#N)C3c2ccco2)cc1 (configuration not stated) | 8.91 µM (active) | – |
| C/C(CCN1CCc2nc(-c3ccccc3)c(-c3ccccc3)cc2C1)=N\OC[C@@H](O)[C@@H]1O[C@@H]2OC(C)(C)O[C@@H]2[C@H]1O | – | 3.78% [at 11.4 µM] |
| O=C(Nc1ccnc(-c2cccnc2)n1)c1cccc(Cl)c1Cl | 2.82 µM (active) | – |

| Compound | AC50 | activity, negative = inhibition |
| --- | --- | --- |
| CCCC(CCC)C(=O)NNc1cc(=O)c2c(=O)n(C)c(=O)n(C)c2[nH]1 | inactive | – |
| CC(C)(CO)Cc1cc(C(C)(C)C)c(O)c(C(C)(C)C)c1 | 25.1 µM (active) | – |
| CC(C)Cn1cnc2c(SCc3ccc(Cl)cc3Cl)nc(N)nc21 | 2 µM (active) | – |
| O=C(N/N=C/c1ccc(Cl)cc1Cl)Nc1ccccc1 | 2.82 µM (active) | – |
| Cc1c(NC(C)C)c(=O)n(-c2ccccc2)n1C | inactive | – |
| Fc1cc2nc(-c3ccncc3)[nH]c2cc1F | 7.08 µM (active) | – |
| COc1ccc2c(c1)c(CC(=O)OCC(=O)O)c(C)n2C(=O)c1ccc(Cl)cc1 | inactive | – |
| O=c1cc(-c2ccccc2)oc2cc(O)c(O)c(O)c12 | inactive | – |
| CC(C)NC[C@H](O)c1ccc(NS(C)(=O)=O)cc1 | inactive | – |
| O=C(CNC1CCCCCC1)Nc1ccccc1N1CCCCC1 | 4.47 µM (active) | – |
| O=C(NC1CCCCC1)C(c1cccs1)N(C(=O)C(F)(F)F)c1ccccc1 (configuration not stated) | 1.58 µM (active) | – |
| CN(C)CCCNc1c(C(=O)O)cnc2c1cnn2C | inactive | – |
| CCOC(=O)C(=Cc1ccc(-c2ccsc2C(=O)OC)o1)C(=O)OCC | 2.82 µM (active) | – |
| CN1CCCC[C@@H]1CCN1CCCCC1 | – | 26.3% [at 11.4 µM] |
| CC(=O)c1[nH]c(C)c(C(C)=O)c1C | inactive | – |
| CCCCCC(=O)Nc1cc2[nH]c(=O)cc(COC)c2cc1C | inactive | – |
| CO[C@]1(NC(=O)C2SC(=C(C(N)=O)C(=O)O)S2)C(=O)N2C(C(=O)O)=C(CSc3nnnn3C)CS[C@H]21 (some centres not stated) | – | -28.9% [at 25.6 µM] |
| COc1ccccc1CNc1ncncc1-c1ccccc1C | 3.98 µM (active) | – |
| CN1CCN(CC(O)c2ccccc2)CC1 (configuration not stated) | inactive | – |
| COc1cc(C(=O)Nc2nc3ccc4nc(C)sc4c3s2)cc(OC)c1OC | inactive | – |
| O=C(O)c1cc2c(o1)CCC/C2=N\O | inactive | – |

| Compound | AC50 | activity, negative = inhibition |
| --- | --- | --- |
| CC(=O)N1CCC2(CC1)CCN(c1ccccn1)CC2 | inactive | – |
| CN1CCN(c2nc(-c3ccccc3C(F)(F)F)nc3ccccc23)CC1 | inactive | – |
| O=C(CSc1nnc2sc3ccccc3n12)NCc1ccco1 | 10 µM (active) | – |
| Cn1cc(-c2nc3cnc(N4CCNCC4)nc3n(C3CC3)c2=O)c2ccccc21 | 20 µM (active) | – |
| CCc1ccc2c(c1)cc(CN(C(=S)Nc1cccc(C)c1)C1CC1)c1nnnn12 | 2.24 µM (active) | – |
| CN(C)C(=O)c1ccc(-c2nc(Nc3ccc(F)cc3)c3ccccc3n2)cc1 | 31.6 µM (active) | – |
| CCOc1ccc(-c2nnc3n2N=C(c2ccc(OC)cc2)CS3)cc1 | 4.47 µM (active) | – |
| COc1cccc(Cn2c(=O)c(CCc3ccccc3)nc3cnc(N4CCNCC4)nc32)c1 | 25.1 µM (active) | – |
| COc1cccc(/C(O)=C2/C(=O)C(=O)N(c3ccccn3)C2c2ccc(OC)c(OC)c2)c1 (configuration not stated) | inactive | – |
| C[C@@](Cc1ccc(O)c(O)c1)(NN)C(=O)O | inactive | – |
| COC(=O)N1CCC2(CCCN(Cc3ccccc3)C2)CC1 | inactive | – |
| N#Cc1nc(-c2cccs2)oc1NCc1ccccc1 | 1.58 µM (active) | – |
| Cc1ccc(NCC(=O)N/N=C\c2ccc([N+](=O)[O-])o2)cc1 | 8.91 µM (active) | – |
| COC(=O)[C@@]1(Cc2ccc(OC)cc2)[C@H]2c3cc(C(=O)N4CCCC4)n(CCn4cc([N+](=O)[O-])nc4C)c3C[C@H]2CN1C(=O)c1ccccc1 | inactive | – |
| O=S1(=O)C=C(N2CCOCC2)c2ccccc21 | inactive | – |
| C/C(=C\C(=O)c1ccc(Cl)cc1)NCc1ccc2c(c1)OCO2 | 2.51 µM (active) | – |
| COc1ccccc1CNc1nc(-c2ccc(N(C)C)cc2)nc2ccccc12 | 10 µM (active) | – |
| CCCC1(C)Nc2ccccc2-c2nc3ccccc3n21 (configuration not stated) | 1.41 µM (active) | – |
| Cc1cccc(NC(NC(=O)c2cccnc2)C(Cl)(Cl)Cl)c1 (configuration not stated) | 2.82 µM (active) | – |
| C[n+]1ccccc1/C=N\O | inactive | – |
